# HCV inh – blocks hepatitis C virus. Huh7.5.1 HCVcc-Cre infection, luciferase reporter, 44 h. 340,000 tested, 3.4% active. Potency, µM (highest dose often 41.8 µM), for inactives: at the top dose activity change, negative = inhibition, usual class: inhibitors; note: potency is the fitted concentration of half-maximal effect; % is set by controls: 0 for no effect and ±100 for the full control effect
#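 Antiviral activity was scored by luciferase reporter output from cells infected with HCVcc-Cre (~0.5 moi) in presence of compound, 44 h infection period, cells seeded 1,000/well 4 h prior.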
# Shiga inhibitor – inhibitors of Shiga toxin in Vero cells; Vero cells, Shiga toxin protein synthesis inhibition reporter; inhibition, % at 38.7 µM; 290,000 tested, 9.2% active; in the data active = inhibition mostly above about 28%, no sharp cut-off; inactive = mostly below about 43%; note: 0% is about no effect
# Pf growth 48h – inhibits P. falciparum growth in the first generation, 48 h; P. falciparum luciferase growth in erythrocytes, 48 h; Potency, µM (titrated, usually from 28.7 µM), without a hit: at the top dose activity change, negative = inhibition, most hits filed as inhibitors; 310,000 tested, 5.9% active; note: potency is the fitted concentration of half-maximal effect; % is set by controls: 0 for no effect and ±100 for the full control effect
#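 A one-generation exposure of luciferase-tagged malaria parasites in RPMI 1640/Albumax erythrocyte culture, 37 C and 5% CO2. Inhibition is inferred from decreased luminescence after adding detection reagent.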
# AMA1-RON2 inh – inhibitors of Plasmodium falciparum AMA1-RON2 interaction. AlphaScreen AMA1-biotinylated RON2 peptide binding. AID 720542. 360,000 tested, 0.2% active. Potency, µM (top dose mostly 58.2 µM), for the others: at the top dose activity change, negative = inhibition, most hits filed as inhibitors;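 note: potency is the fitted concentration of half-maximal effect; 0% = vehicle wells and -100% = peptide control; nearly all actives have a fitted effect of over 45% in size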
#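 AMA1 (3D7) with his tag at 25 nM final met compounds first, then biotinylated RON2 peptide at 25 nM; detection used donor plus acceptor beads, 10 µg/mL apiece, read by AlphaScreen after 30 min at room temperature.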
# CHX counter – counter-screen for Shiga toxin inhibitors: cycloheximide protein synthesis inhibition; 300,000 tested, 12% active; AID 2314; cell reporter, cycloheximide protein synthesis inhibition counterscreen; max response, %; in the data active = max response mostly above about 13%, no sharp cut-off; inactive = mostly below about 14%; note: read at 38.3 µM for the half of the compounds with a filed dose; 0% is about no effect
# Pf growth 96h – P. falciparum growth inhibition at 96 hour, primary screen for plastid delayed-death inhibitors; P. falciparum luciferase reporter growth, 96 h; Potency, µM (doses to about 28.7 µM), without a hit: at the highest dose activity change, negative = inhibition, most hits filed as inhibitors; 320,000 tested, 6.9% active; note: potency is the fitted concentration of half-maximal effect; % is set by controls: 0 for no effect and ±100 for the full control effect
#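 Compounds incubated with erythrocytes infected by luciferase-expressing P. falciparum (2% hematocrit, 0.05% parasitemia final) for 96 hours, 37 C in 5% CO2. Growth inhibition scored as decreased luciferase luminescence.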
# * marks the source's active call; other numbers are inactive results; ? = inconclusive; . = no result shown; ! = not confirmed by another sample. The list is not random: actives were taken first. Their share in the collection is about 21%. Unless noted, calls come from the whole dose curve; as a rule, active = well fitted curve in the direction sought with a large enough effect; inconclusive = small, poorly fitted or top-dose-only effect, or another doubt; inactive = no such curve, though single readings can be large; an effect the other way counts as inactive or inconclusive.
SMILES,HCV inh,Shiga inhibitor,Pf growth 48h,AMA1-RON2 inh,CHX counter,Pf growth 96h
CCC(C)(C(=O)NC1CCCCC1)N(Cc1ccco1)C(=O)CNC(=O)c1ccccc1 (stereo unspecified),-23%,13,?,-12%,31*,13%
NC(=O)C1CCN(C(=O)c2ccc(Cl)c(NC(=O)c3cccs3)c2)CC1,.,.,.,-12%,.,.
COC(CNC(=O)c1cn(C)c2ccc(S(=O)(=O)N(C)C3CCCCC3)cc2c1=O)OC,-12%,-6,-16%,6%,-6,?
CCOc1ccc(C(=O)Nc2cccc3nsnc23)cc1[N+](=O)[O-],-8%,17,-41%,-2%,-3,-8%
O=Cc1ccccc1OCCCOc1cccc2cccnc12,-22%,56*,34%,0%,24*,327%
Cc1cc(OC(C)C(=O)NCc2cccnc2)c2c(C)c(Cc3ccccc3)c(=O)oc2c1 (stereo unspecified),13µM*,-8,?,7%,1,?
Cc1ccc2c(c1)C1CN(C)CCC1N2S(=O)(=O)c1ccc(C(C)C)cc1 (stereo unspecified),?,.,4.7µM*,-8%,.,7.4µM*
O=C1NC[C@H](CC2CCCCC2)N(CCC23CC4CC(CC(C4)C2)C3)C1=O,.,.,.,-2%,.,.
CCOc1ncc(S(=O)(=O)N2CCN(CC)CC2)cc1C(=O)O,11%,-18,10%,-11%,-3,25%
COc1ccc(/C=N/NC(=S)Nc2ccccc2[N+](=O)[O-])cc1O,?,62*,131%,57%,60*,28%
Nc1c(-c2ccc(Cl)cc2)cnc2c(-c3ccc(F)cc3)cnn12,2%,88*,195%,13%,34*,302%
O=c1[nH]c(CN2CCN(c3ccccc3O)CC2)nc2scc(-c3ccccc3Cl)c12,13µM*,20,5.2µM*,92%,-3,9.3µM*
COc1cc([N+](=O)[O-])ccc1-c1ccc(/C=N/NC(=O)c2ccccc2O)o1,.,15,2.6µM*,.,-1,?
CCCCC1=CC2=CC(=O)C(C)(OC(=O)CC)C(=O)C2=CN1CCc1c[nH]c2ccccc12 (stereo unspecified),?,6,8.3µM*,1%,7,10µM*
CCN1CCN(Cc2ccc(NC(=O)Nc3ccc(SC)cc3)cc2)CC1,?,58*,1.7µM*,-2%,44*,.
Cn1ccc2c(N3CCCCCCC3)cc3c(c21)C1CCC3O1 (stereo unspecified),.,.,.,25µM*,.,.
COC(=O)c1sccc1NC(=O)Nc1ccc(F)cc1,16%,20,28%,-10%,30*,-12%
O=C(N/C(=C\c1cccc([N+](=O)[O-])c1)C(=O)N(CCO)CCO)c1ccco1,2%,-7,4%,-9%,-3,-11%
COc1ccc(OC)c(-c2cc(C(=O)Nc3ccc(F)cc3F)no2)c1,3%,16,-3%,1%,1,5%
Cc1cc(C(F)(F)F)n2ncc(-c3ccc(F)cc3)c2n1,21%,2,.,3%,6,4%
Cc1nn2c3c(cnc2c1-c1ccccc1)C(=O)CC(c1ccco1)C3 (stereo unspecified),-14%,4,1.5µM*,20%,22,.
O=C(C[C@@H]1C=C[C@@H](NC(=O)c2cccnc2)[C@@H](CO)O1)NCc1ccncn1,.,.,.,17%,.,.
COc1cccc(CNC(=O)[C@@H]2CCCN2C(=O)[C@@H]2CCCN2C(=O)c2cccc3ccccc23)c1,.,.,.,-1%,.,.
COc1ccc(CCNC(=O)/C(C#N)=C/c2cccc(OCc3ccccc3)c2)cc1OC,?,34,?,?,11,12µM*
CC(C)(C)OC(=O)N1C(=O)[C@](OC(=O)c2ccccc2)(c2ccc(F)cc2)c2ccccc21,.,.,.,-15%,.,.
SMILES,HCV inh,Shiga inhibitor,Pf growth 48h,AMA1-RON2 inh,CHX counter,Pf growth 96h
Cc1nc(SCc2ccc([N+](=O)[O-])cc2)n[nH]1,9%,.,15%,-2%,5.9*,?
CCc1nnc(SCc2ccc([N+](=O)[O-])cc2)nc1CC,-10%,.,.,12%,.,.
CCC1CCCCN1CCCNC(=O)CCC(=O)N1CC(C)Oc2ccccc21 (stereo unspecified),6%,-6,5%,-2%,-1,?
COCOCCn1cc(CN2CCS(=O)(=O)N(Cc3ccc(-c4ccc(F)nc4)cc3)C(C)C2=O)nn1 (stereo unspecified),.,.,.,-3%,.,.
O=C(Cn1c(=O)oc2ccccc21)N1CCCC1,12%,-6,-6%,-3%,1,3%
O=C(NCCN1C(=O)C2C3C=CC(C3)C2C1=O)Nc1ccc(Br)cc1 (stereo unspecified),8%,65*,.,14%,83*,125%
Cc1noc(C)c1C(=O)N(C)C[C@@H]1OCc2ccccc2-c2c(n(C)c3ccccc23)C(=O)N([C@H](C)CO)C[C@H]1C,.,.,.,11%,.,.
CCOC(=O)[C@H](CCc1ccccc1)N[C@@H](C)C(=O)N1CCC[C@H]1C(=O)O,?,-18,-26%,0%,-1,6µM*!
OCCC1CN(Cc2cnc(-c3ccccc3)s2)CCN1Cc1ccccc1 (stereo unspecified),?,8,-22%,-11%,-1,12µM*
CCN(CC)C(=O)c1cccc(NC(=O)c2ccccc2OCc2c(C)noc2C)c1,2%,.,?,4%,.,?
Cc1c(OCc2ccccc2)c(=O)ccn1Cc1ccccc1,4%,32,?,-20%,11*,?
O=C(NCC1CCCO1)C1C2C=CC3(CN(Cc4cccs4)C(=O)C13)O2 (stereo unspecified),15%,11,7%,0%,-1,4.7µM*
O=[N+]([O-])c1ccccc1/C=N/N1CCN(c2ccc(Cl)cc2)CC1,-27%,13,0%,?,0,?
CC1OC(OC2C(O)CC(OC3C(O)CC(OC4CCC5(C)C(CCC6C5CCC5(C)C(C7=CC(=O)OC7)CCC65O)C4)OC3C)OC2C)CC(O)C1O (stereo unspecified),.,-22,15µM*,.,-4,4.8µM*
CSCCC(NC(=O)c1ccccc1)C(=O)N1CCN(C(c2ccccc2)c2ccccc2)CC1 (stereo unspecified),13µM*,-5,?,-17%,1,1.9µM*
CCn1cc(C(=O)Nc2cccc(NC(C)=O)c2)c2cc(OC)c(OC)cc2c1=O,-15%,-14,-17%,-4%,5,.
O=S(=O)(c1ccc2c(c1)OCCO2)N1CCN(S(=O)(=O)c2cc(F)c(F)cc2F)CC1,.,-11,.,.,-9,.
CN1CCN(Cc2cc(=O)n3ccsc3n2)CC1,5%,-21,-5%,19%,1,?
CC1(C)COC(/C=C/c2cccc([N+](=O)[O-])c2)=N1,?,65*,?,11%,34*,-31%
COc1cc(C(=O)Nc2ccc3c(c2)OCCO3)ccc1OC(F)F,?,66*,14%,8%,33*,?
CN(Cc1ccccc1)C(=O)NC1CCCCC1,-10%,13,2%,-7%,4,?
CCCC[N+]12CCC(CC1)C(C(O)(c1ccccc1)c1ccccc1)C2 (stereo unspecified),1%,11,?,-8%,-1,10µM*
CC(=O)N1c2ccc(S(=O)(=O)N(C)CC(=O)NCc3ccc(C)cc3)cc2CC1C (stereo unspecified),2%,2,2%,2%,13,?

# Screens (PubChem)
